From PubChem BioAssay
aSyn UTR act: Activators via SNCA 5'UTR binding, MLPCN; alpha-synuclein 5'UTR reporter, activators screen; AID 1814; activity score, % (tested at 7.5 µM), hits read low; 7.1% of 300,000 active; in the data active = activity score below about -60%
The depositor's hits bear a star. Only a sample is shown.

`Cc1cc(-c2ccccc2)nc(N/N=C/c2ccco2)n1` gave aSyn UTR act -126*.
For O=C(NC(=S)Nc1ccc(N2CCCCC2)cc1)c1ccc2c(c1)OCCO2 the results were aSyn UTR act -125*.
`CCN(CC)c1ccc(-n2cc3c(=O)n(C)c(=O)n(C)c3c2)cc1` gave aSyn UTR act -118*.
For O=c1oc2ccccc2cc1-c1ccccc1 the results were aSyn UTR act -118*.
Screening Cc1cc(/C=C(\C#N)C(=O)NC2CC2)c(C)[nH]1 returned aSyn UTR act -145*.
For Cn1c(SCc2ccccc2Cl)nc2ccccc21 the results were aSyn UTR act -190*.
`Cc1nc2ncccn2c1-c1csc(Nc2ccc(N(C)C)cc2)n1` gave aSyn UTR act 70.
COC(=O)/C(=C/Nc1cccc2ccccc12)[N+](=O)[O-] was read as aSyn UTR act -68*.
Screening COc1cc(/C=N/OCC(=O)Nc2cc(C)cc(C)c2)ccc1OCc1ccc(Cl)cc1 returned aSyn UTR act -128*.
`COC(=O)c1ccc(NC(=O)c2cccc(C)c2)cc1` gave aSyn UTR act -65*.
Screening CN(C)c1nc(N)nc(CSc2nc3cc(Cl)ccc3o2)n1 returned aSyn UTR act -126*.
Cc1ccc(NC(=O)CNC(C)c2ccccc2)cc1 (stereo not given) was read as aSyn UTR act -73*.
CCCCn1c(SCC(=O)N2c3ccccc3CCc3ccccc32)nc2c1c(=O)n(C)c(=O)n2C was read as aSyn UTR act 74.
Screening Cc1ccc(C(=O)O/N=C(\N)c2cccc([N+](=O)[O-])c2)cc1 returned aSyn UTR act -218*.
Screening c1ccc(CCNc2nc3ccccc3s2)cc1 returned aSyn UTR act -81*.
`COC(=O)C1=C(NC(=O)c2ccc(C)c(C)c2)CCS1` gave aSyn UTR act -76*.
`Cc1ccc(C(=O)NCCOc2ccc(Cl)cc2)cc1` gave aSyn UTR act -88*.
For Cn1c(COc2ccccc2Br)nc2ccccc21 the results were aSyn UTR act -145*.
Cc1cc2nc(-c3ccc(SCC(=O)Nc4ccc(S(=O)(=O)N5CCCC5)cc4)nc3)[nH]c2cc1C was read as aSyn UTR act -147*.
For Cn1ccnc1SCC(=O)c1ccc2ccccc2c1 the results were aSyn UTR act -71*.
`O=C(NCc1ccccc1Cl)c1ccc2ccccc2n1` gave aSyn UTR act -121*.
`O=C(Nc1ccccc1)c1ccc2c(c1)OCCO2` gave aSyn UTR act -87*.
`c1ccc2[nH]c(-c3ccnc4ccccc34)nc2c1` gave aSyn UTR act -96*.
Screening Fc1cccc(Cl)c1CSc1ccc(-c2cccnc2)nn1 returned aSyn UTR act -80*.
For COc1ccc(C(=O)Cc2nnc(C)s2)cc1 the results were aSyn UTR act -99*.
`CN(C)CCCNc1oc(/C=C/c2ccccc2)nc1C#N` gave aSyn UTR act -88*.
Screening COc1ccc2cc1Oc1ccc(cc1)CC1c3c(cc(OC)c4c3Oc3cc5c(cc3O4)CCNC5C2)CCN1C (stereo not given) returned aSyn UTR act 114.
`O=c1c(-c2ccc(Cl)cc2)c[nH]n1-c1ccccc1` gave aSyn UTR act -145*.
For Clc1ccc(N2CCN(c3cnc4ccccc4n3)CC2)cc1 the results were aSyn UTR act -137*.
For CC(=O)Nc1ccc(O)c(-c2nc3ccccc3s2)c1 the results were aSyn UTR act -326*.
Screening COc1cccc(-c2ccnc3[nH]n(-c4ccccc4)c(=O)c23)c1 returned aSyn UTR act -76*.
FC(F)(F)c1ccccc1/C=N/Nc1ccccn1 was read as aSyn UTR act -94*.
`CCOc1ccc(OCC(=O)Nc2nccs2)cc1` gave aSyn UTR act 69.
For Cc1cc(C(=O)Nc2cccc3cccnc23)ccc1[N+](=O)[O-] the results were aSyn UTR act -106*.
O=C1CCCC/C1=C/Nc1ccc(C(=O)O)cc1 was read as aSyn UTR act -72*.
For O=C(NCC1COc2ccccc2O1)c1ccc(Cl)cc1 (stereo not given) the results were aSyn UTR act -93*.
COc1ccc(C2=NN(C(C#N)c3ccc(OC)c(OC)c3)C(c3ccccc3)C2)cc1 (stereo not given) was read as aSyn UTR act -172*.
Screening COc1c(O)ccc(/C=N/NC(=O)c2ccc3c(c2)OCCO3)c1[N+](=O)[O-] returned aSyn UTR act -110*.
`O=C1CC(c2ccc3c(c2)OCCO3)Oc2ccc([N+](=O)[O-])cc21` (stereo not given) gave aSyn UTR act -163*.
For O=C(N/N=C/c1ccccc1[N+](=O)[O-])c1ccc2nc[nH]c2c1 the results were aSyn UTR act -113*.
`COc1ccc(/C=C/C(=O)Oc2cccc(/C=N/NC(=O)c3cccc(F)c3)c2)cc1` gave aSyn UTR act -151*.
`COc1ccc(NC(=O)c2cn(-c3ccccc3)nc2-c2cc3ccccc3o2)cc1` gave aSyn UTR act -71*.
For O=C(Nc1ccc(N2CCOCC2)nc1)c1ccccc1Cl the results were aSyn UTR act -102*.
Screening Cc1ccc(NC(=O)c2cc(-c3ccccc3)nn2-c2ccccc2)cc1 returned aSyn UTR act -98*.
Screening Cc1ccc2nc(NC(=S)NC(=O)c3cccs3)sc2c1 returned aSyn UTR act -104*.
Cn1c(=O)c(C(=O)Nc2ncccc2O)c(O)c2ccccc21 was read as aSyn UTR act -147*.
COc1ccc(C(=O)Nc2nc3ccccc3s2)cc1 was read as aSyn UTR act 67.
Screening Cc1cccc(NC(=O)COc2ccc(Br)cc2/C=N/O)c1 returned aSyn UTR act -167*.
Screening COc1cc(O)c2c(=O)c(-c3ccc(O[C@@H]4O[C@H](CO)[C@@H](O)[C@H](O)[C@H]4O)cc3)coc2c1 returned aSyn UTR act -155*.
`Cc1cccc(C)c1NC(=S)N=Nc1c(O)n(C)c2ccc(S(=O)(=O)N3CCOCC3)cc12` gave aSyn UTR act 71.
O=C(Nc1nc2ccc(F)cc2s1)C1CCCO1 (stereo not given) was read as aSyn UTR act -145*.
COc1ccc(-c2cc(=O)c3ccccc3o2)cc1 was read as aSyn UTR act -216*.
Screening CN(C#N)c1nc(Cl)nc(Nc2cccc(Cl)c2)n1 returned aSyn UTR act -66*.
COc1ccccc1N1CCN(c2ccnc3cc(Cl)ccc23)CC1 was read as aSyn UTR act 87.
For O=C1c2ccccc2C(=O)c2c1ncn2-c1ccccc1 the results were aSyn UTR act 70.
Screening CC(C)c1c(C(=O)N/N=C/c2ccc(OCc3ccc(F)cc3)cc2)nnn1-c1nonc1N returned aSyn UTR act -72*.
Screening CCn1nc(C)c(/C=N/NC(=O)c2ccoc2C)c1C returned aSyn UTR act -112*.
`Cc1ccc(/C=C2\SC(=S)N(CCCC(=O)NNC(=O)c3ccccc3O)C2=O)cc1` gave aSyn UTR act 107.
Screening Cn1c(C(=O)N2CCc3ccccc3C2)cc2oc3ccccc3c21 returned aSyn UTR act -137*.
Screening O=C(Cn1c(/C=C/c2ccccc2)nc2ccccc21)Nc1ccc(F)cc1 returned aSyn UTR act -72*.
`COc1cc(/C=C2/C(=N)N3N=C(CC(=O)N4CCOCC4)SC3=NC2=O)ccc1OCc1ccccc1` gave aSyn UTR act -129*.
Screening Cc1cc(C)nc(SC2=CS(=O)(=O)c3ccccc32)n1 returned aSyn UTR act -120*.
For O=C(NCCCN1CCCCC1)c1ccc2c(=O)n(CCc3ccccc3)c(=O)[nH]c2c1 the results were aSyn UTR act -82*.
For Cc1ccc(OCc2cc(C(=O)N3CCC(c4ccccc4Cl)C3)no2)cc1C (stereo not given) the results were aSyn UTR act -165*.
